Screening results as filed in PubChem.
The list is not random: actives were taken first. Their share in the collection is about 2.6%.
Cruzain noTriton: blocks cruzain activity in detergent-free assay; P25779; purified cruzain, Z-FR-AMC fluorescence, no detergent; Potency, µM, for the others: max response, negative = inhibition, actives largely listed as inhibitors; 2.3% of 200,000 active;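 further: plate controls were enzyme without inhibitor for no effect and buffer without enzyme for full effect; nearly all actives have a fitted effect of over 40% in size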
Target sequence (P25779 123-467 limits assumed): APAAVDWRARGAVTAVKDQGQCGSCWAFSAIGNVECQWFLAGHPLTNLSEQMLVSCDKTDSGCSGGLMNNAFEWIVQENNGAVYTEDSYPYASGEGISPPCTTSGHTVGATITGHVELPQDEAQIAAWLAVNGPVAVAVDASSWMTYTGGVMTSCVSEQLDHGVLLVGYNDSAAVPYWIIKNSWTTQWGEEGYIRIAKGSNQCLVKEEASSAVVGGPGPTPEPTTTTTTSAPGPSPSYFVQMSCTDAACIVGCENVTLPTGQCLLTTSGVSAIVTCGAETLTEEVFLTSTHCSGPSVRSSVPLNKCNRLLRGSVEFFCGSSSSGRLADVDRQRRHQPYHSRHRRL
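Detergent-free condition (0.00005% Triton X-100) in acetate buffer pH 5.5 with DTT. 1.5 nM enzyme and compound were pre-mixed 15 min, then 2 uM Z-FR-AMC substrate added; reaction progress from fluorescence change between first and third reads (60 s).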
Cruzain inh Det: cruzain (T. cruzi) inhibition with detergent; P25779; AID 1478; Potency, µM, for the others: max response, negative = inhibition, hits mostly inhibitors; purified cruzain, Z-FR-AMC fluorescence, 0.01% Triton; 0.43% of 200,000 active;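 further: plate controls were neutral wells for no effect and buffer without enzyme for full effect; nearly all actives have a fitted effect of over 40% in size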
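Cruzain (1.5 nM) preincubated 15 min at RT with compound in 100 mM sodium acetate pH 5.5, 5 mM DTT, 0.01% Triton X-100. Reaction started with 2 uM Z-FR-AMC; AMC fluorescence (ex 360/em 450 nm) change over 60 s gave rate.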
Starred values were filed as active, the others as inactive. The call rests on the fitted dose curve; in most records, active means well fitted curve in the direction sought with a large enough effect; inconclusive means small, poorly fitted or top-dose-only effect, or another doubt; inactive means no such curve, though single readings can be large; an effect the other way counts as inactive or inconclusive. Potency means the concentration at half of the fitted maximal effect.

How did COc1ccc(OC)c(NC(=O)CC2SC(=Nc3ccc(F)cc3)N(CCC3=CCCCC3)C2=O)c1 (stereo not drawn) do in these assays?
Cruzain noTriton: 20µM*; Cruzain inh Det: -7%

How did NC(Cc1cc(I)c(Oc2ccc(O)c(I)c2)c(I)c1)C(=O)O (stereo not drawn) do in these assays?
Cruzain noTriton: -10%; Cruzain inh Det: 2%

How did CCCCc1ccc(NC(=O)OC)cc1 do in these assays?
Cruzain noTriton: 4%; Cruzain inh Det: -2%

Results for Cc1ccc(C)c(N2CCN(C(=O)c3ccc4nc(-c5ccco5)c(-c5ccco5)nc4c3)CC2)c1 ?
Cruzain noTriton: 0%; Cruzain inh Det: -3%

What do the screens show for `Cc1ccc(C2=NC(c3ccc(F)cc3)=Nc3ccc(C)cc3N2)cc1`?
Cruzain noTriton: 25µM*; Cruzain inh Det: -1%

How did O=C1CC(c2nnc(Cc3ccc(F)cc3Cl)o2)CN1c1ccccc1 (stereo not drawn) do in these assays?
Cruzain noTriton: 10%; Cruzain inh Det: -3%

What do the screens show for `Cc1[nH]n(C(N)=S)c(=O)c1C(c1ccccc1)C(C#N)C#N` (stereo not drawn)?
Cruzain noTriton: 20%; Cruzain inh Det: 1%

What do the screens show for `Cc1ccc2c(c1)C1CCCC3C1N2CC(=O)N3Cc1ccccc1` (stereo not drawn)?
Cruzain noTriton: 13µM*; Cruzain inh Det: -4%

Results for O=C(NCc1nc2ccccc2[nH]1)c1cc2ccccc2oc1=O ?
Cruzain noTriton: 7.9µM*; Cruzain inh Det: 14µM*

How did CCc1cccc(NC(=O)c2ccc3c(=O)n4nc(Nc5ccccc5OC)sc4nc3c2)c1 do in these assays?
Cruzain noTriton: 1%; Cruzain inh Det: -3%

What do the screens show for `C=C(C)CN(CC)c1nc(N)c2c(N)nc3c(c2c1C#N)CC(=O)N3C12CC3CC(CC(C3)C1)C2`?
Cruzain noTriton: 4µM*; Cruzain inh Det: -3%

How did COc1ccc(OC)c(NC(=O)c2c(NCc3ccc(C)o3)sc3c2CCC(C)C3)c1 (stereo not drawn) do in these assays?
Cruzain noTriton: -14%; Cruzain inh Det: -9%

How did CCc1ccc(NC(=O)CSc2nccn2-c2cccc(C)c2C)cc1 do in these assays?
Cruzain noTriton: 8%; Cruzain inh Det: -6%

Results for CNC(=S)N/N=C/c1ccccc1Cl ?
Cruzain noTriton: -9%; Cruzain inh Det: -5%

How did COc1ccccc1CCNC(=O)Cc1ccc(NC(=O)N2CCSc3ncccc32)cc1 do in these assays?
Cruzain noTriton: 0%; Cruzain inh Det: -15%

What do the screens show for `Cc1ccc(C)c(N2CCN(C(=O)Cn3cnc4onc(-c5ccc(F)cc5)c4c3=O)CC2)c1`?
Cruzain noTriton: -13%; Cruzain inh Det: -7%

What do the screens show for `CCOc1cc(/C=N/NC(=O)C(C)Sc2ccccn2)ccc1O` (stereo not drawn)?
Cruzain noTriton: 2%; Cruzain inh Det: -3%

How did CCOCC(=O)Nc1nc2ccc(C)cc2s1 do in these assays?
Cruzain noTriton: 4%; Cruzain inh Det: -4%

How did N#C/C(=C\c1ccc(-c2ccccc2)o1)C(=O)Nn1cnnc1 do in these assays?
Cruzain noTriton: -2%; Cruzain inh Det: -6%

Results for O=C(NCc1ccc2c(c1)CCN2C(=O)c1ccncc1)c1ccccc1Cl ?
Cruzain noTriton: 6%; Cruzain inh Det: 1%

How did CC1CCN(S(=O)(=O)c2ccc3c(ccc(=O)n3CC(=O)NCc3ccccc3)c2)CC1 do in these assays?
Cruzain noTriton: -2%; Cruzain inh Det: -4%

Results for N#C/C(=C\c1ccc(-c2cccc(Cl)c2)o1)C(=O)Nc1cccc2cccnc12 ?
Cruzain noTriton: 3.2µM*; Cruzain inh Det: 0%

What do the screens show for `CN(C)c1ncc2nc(-c3ccccc3)c(=O)n(CCc3ccccc3)c2n1`?
Cruzain noTriton: -5%; Cruzain inh Det: 4%

What do the screens show for `CN1CCc2nc3sc(C(=O)c4ccc(F)cc4)c(N)c3cc2C1`?
Cruzain noTriton: -1%; Cruzain inh Det: -6%

What do the screens show for `Cc1ccc(NC(=O)Cn2c(/C=C/c3ccccc3)nc3ccccc32)cc1C`?
Cruzain noTriton: 16µM*; Cruzain inh Det: -12%

How did O=C(CSc1nc2ccccc2nc1Cc1ccc(F)cc1)Nc1ccc2c(c1)OCO2 do in these assays?
Cruzain noTriton: -2%; Cruzain inh Det: 3%

How did CCOc1ccc(Cl)cc1S(=O)(=O)N1CCN(c2ccc(F)cc2)CC1 do in these assays?
Cruzain noTriton: 0%; Cruzain inh Det: -4%

Results for COc1cccc(NC(=O)CN2C(=O)C3(SCC(=O)N3c3cc(C)cc(C)c3)c3ccccc32)c1 (stereo not drawn) ?
Cruzain noTriton: inconclusive; Cruzain inh Det: -8%

How did COc1ccc(CNC(=O)c2ccc3c(c2)nc2n3CCCCC2)c(OC)c1 do in these assays?
Cruzain noTriton: -12%; Cruzain inh Det: -2%

Results for O=C1NC(=Nc2ccc(Cl)cc2)/C(=C/c2ccco2)S1 ?
Cruzain noTriton: 5µM*; Cruzain inh Det: -21%

What do the screens show for `O=C(c1ccccc1)c1nn(-c2ccccc2)c(=O)cc1C(F)(F)F`?
Cruzain noTriton: -3%; Cruzain inh Det: 1%

Results for COc1cc(NC(=O)c2cc(Cl)ccc2Cl)ccc1-c1cc2ccccc2oc1=O ?
Cruzain noTriton: 20µM*; Cruzain inh Det: -15%

How did Cc1ccc(N2CCN(S(=O)(=O)c3ccc(Cl)c4ccccc34)CC2)c(C)c1 do in these assays?
Cruzain noTriton: 10µM*; Cruzain inh Det: -1%

What do the screens show for `COc1ccccc1NC(=S)NC1CCC(CC2CCC(NC(=S)Nc3ccccc3OC)CC2)CC1` (stereo not drawn)?
Cruzain noTriton: 4µM*; Cruzain inh Det: 7%

Results for O=C(Cn1c(=O)oc2cc(S(=O)(=O)N3CCCC3)ccc21)NC1CCCc2ccccc21 (stereo not drawn) ?
Cruzain noTriton: 25µM*; Cruzain inh Det: -11%

Results for Cc1ccc(C)c(N2CCN(c3nc4ccccc4n4nnnc34)CC2)c1 ?
Cruzain noTriton: inconclusive; Cruzain inh Det: -1%

Results for COc1ccc(-c2n[nH]c3c2C(c2ccc(O)cc2)N(c2ccc(Br)cc2)C3=O)cc1 (stereo not drawn) ?
Cruzain noTriton: inconclusive; Cruzain inh Det: -1%

What do the screens show for `COc1cccc(Nc2nc(-c3ccc(O)cc3)cs2)c1`?
Cruzain noTriton: -7%; Cruzain inh Det: -9%

Results for CCOC(=O)c1ccc(N2C(=O)c3n[nH]c(-c4cccs4)c3C2c2ccc(Cl)cc2Cl)cc1 (stereo not drawn) ?
Cruzain noTriton: 20µM*; Cruzain inh Det: -1%

Results for O=C(Nc1ccc(Cl)cc1F)c1ccc(COc2c(F)c(F)c(F)c(F)c2F)o1 ?
Cruzain noTriton: inconclusive; Cruzain inh Det: 20µM*

What do the screens show for `COCC(=O)C(C(=O)OC)[C@H](CCc1ccccc1)NC(=O)OC` (stereo partly drawn)?
Cruzain noTriton: -8%; Cruzain inh Det: 3%

How did Cn1c(=O)oc2cc(S(=O)(=O)N3CCC(C(=O)N4CCN(c5ccccc5F)CC4)CC3)ccc21 do in these assays?
Cruzain noTriton: inconclusive; Cruzain inh Det: -1%

What do the screens show for `COc1cccc2cc(C(=O)N3CCc4ccccc43)c(=O)oc12`?
Cruzain noTriton: 4%; Cruzain inh Det: 4%

What do the screens show for `O=C(N/N=C/c1ccc(OCCCF)cc1)c1cc(OCC(F)(F)F)ccc1OCC(F)(F)F`?
Cruzain noTriton: 25µM*; Cruzain inh Det: 0%

How did COc1ccc(C(=O)Nc2cc(Cl)cc(Cl)c2)c(OC)n1 do in these assays?
Cruzain noTriton: 13µM*; Cruzain inh Det: 2%

Results for Cc1noc(-c2ccc(-c3noc(-c4cccc(Cl)c4)n3)cc2)n1 ?
Cruzain noTriton: -17%; Cruzain inh Det: 0%

Results for CCCCCC(=O)Nc1nc(C)c(-c2csc(Nc3ccccc3OC)n2)s1 ?
Cruzain noTriton: 13µM*; Cruzain inh Det: -2%
